Records with an inconclusive call do not appear. Active and inactive are the calls of the source. Rule for the calls, unless noted: active = hit-call score of the fitted dose curve at least 0.9, where 1 is the maximum; inactive = score below 0.9.

Assay [1] has as its target Retinoic acid receptor RXR-alpha (Homo sapiens) (UniProt P19793). Nature of the assay: ATG_RXRa_TRANS: Attagene TRANS-FACTORIAL HepG2 Assay for human Retinoid X Receptor alpha (RXRa) (AID 2283012; active = hit-call score of the fitted dose curve at least 0.9, where 1 is the maximum). In a few lines:
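Read-out: fluorescent reporter-transcript fragments quantified by capillary electrophoresis after RT-PCR. Transiently transfected HepG2 cells carrying GAL4-UAS reporters and NR-GAL4 chimeras were exposed to chemical for 24 h; activity scored as increase over DMSO.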

For assay [2], the target named is human Retinoid X Receptor beta (RXRb), RXRB (gene 6257) (UniProt P28702). As to the kind of experiment: ATG_RXRb_TRANS: Attagene TRANS-FACTORIAL HepG2 Assay for human Retinoid X Receptor beta (RXRb) (AID 2283013; active = hit-call score of the fitted dose curve at least 0.9, where 1 is the maximum). In a few lines:
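Read-out: reporter mRNA induction via RT-PCR plus capillary electrophoresis fluorescence, analysed as signal increase relative to DMSO. Cells were human HepG2, transiently transfected with GAL4-UAS reporter constructs and chimeric receptor-Gal4 fusions, dosed for 24 h.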

Assay [3] deals with human Thyroid Receptor alpha (THRa1), THRA (gene 7067) (UniProt P10827). Nature of the assay: ATG_THRa1_TRANS: Attagene TRANS-FACTORIAL HepG2 Assay for human Thyroid Receptor alpha (THRa1) (AID 2283014; active = hit-call score of the fitted dose curve at least 0.9, where 1 is the maximum). The procedure, abridged: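 Reporter transcript induction, read by capillary electrophoresis of 6-FAM-labelled RT-PCR products, reflects activity of a transfected THRa1-Gal4 fusion in HepG2 liver cells. Cells were dosed for 24 h; activity was fitted in the positive direction against DMSO.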

Read-out in assay [4]: E-selectin (Homo sapiens) (UniProt P16581)
As to the kind of experiment: BSK_3C_Eselectin: BioMAP Diversity Plus: 3C Assay for Eselectin Biomarker Activity (AID 2283015).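 For outcome: cell surface E-selectin protein quantified by ELISA 24 h after dosing.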 The following applies: primary human endothelial cells (HUVEC); actives raise or lower the signal. The procedure, abridged: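 ELISA read-out of E-selectin on endothelial monolayers after 24 h chemical treatment. Human umbilical vein primary cells served as the system, with DMSO defining baseline activity for bidirectional fitting.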

Read-out in assay [5]: Interleukin-1 alpha (IL1a), IL1A (gene 3552)
As to the kind of experiment: BSK_BE3C_IL1a: BioMAP Diversity Plus: BE3C Assay for Interleukin-1 alpha (IL1a) Biomarker Activity (AID 2283016). The following applies: primary human bronchial epithelial cells; actives raise or lower the signal. In a few lines: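 ELISA read-out of IL-1a from human lung bronchial epithelial primary cells, 24 h post-dose. Gain or loss of signal fitted relative to DMSO negative control.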

Read-out in assay [6]: Monocyte Chemoattractant Protein-1 (MCP1), CCL2 (gene 6347)
As to the kind of experiment: BSK_3C_MCP1: BioMAP Diversity Plus: 3C Assay for Monocyte Chemoattractant Protein-1 (MCP1) Biomarker Activity (AID 2283017). The following applies: primary human endothelial cells (HUVEC); actives raise or lower the signal. In a few lines:
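ELISA read-out of MCP-1 from human umbilical vein endothelial cell cultures harvested 24 h post-dosing. Gain or loss of signal was fitted relative to DMSO.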

Read-out in assay [7]: Monocyte Chemoattractant Protein-1 (MCP1), CCL2 (gene 6347)
As to the kind of experiment: BSK_4H_MCP1: BioMAP Diversity Plus: 4H Assay for Monocyte Chemoattractant Protein-1 (MCP1) Biomarker Activity (AID 2283018). The following applies: primary human endothelial cells (HUVEC); actives raise or lower the signal. In a few lines:
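HUVEC primary cells, 24 h post-dose, MCP-1 by ELISA. Gain or loss of signal fitted bidirectionally vs DMSO baseline. Cytotoxicity: SRB stain (0.1% after 10% TCA fixation), read 560 nm, parallel cultures.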

Read-out in assay [8]: Human Leukocyte Antigen - DR isotype (HLADR), HLA-DRA (gene 3122)
As to the kind of experiment: BSK_3C_HLADR: BioMAP Diversity Plus: 3C Assay for Human Leukocyte Antigen - DR isotype (HLADR) Biomarker Activity (AID 2283019). The following applies: primary human endothelial cells (HUVEC); actives raise or lower the signal. The procedure, abridged: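 ELISA readout of surface HLA-DR on human umbilical vein endothelium, taken 24 h after chemical treatment. Gain- and loss-of-signal were both fitted relative to DMSO.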

Read-out in assay [9]: Interleukin-8 (IL8), CXCL8 (gene 3576)
Nature of the assay: BSK_3C_IL8: BioMAP Diversity Plus: 3C Assay for Interleukin-8 (IL8) Biomarker Activity (AID 2283020). The following applies: primary human endothelial cells (HUVEC); actives raise or lower the signal. The procedure, abridged: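 HUVEC, 3C stimulation; 24 h compound exposure; IL-8 read by ELISA; gain or loss of signal fitted relative to DMSO control.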

Read-out in assay [10]: Monokine induced gamma interferon (MIG), CXCL9 (gene 4283)
As to the kind of experiment: BSK_3C_MIG: BioMAP Diversity Plus: 3C Assay for Monokine induced gamma interferon (MIG) Biomarker Activity (AID 2283021).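 For AC50: MIG protein level measured by immunoassay in the treated endothelial cultures.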 The following applies: primary human endothelial cells (HUVEC); actives raise or lower the signal. In a few lines: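 HUVEC, 3C system; 24 h chemical exposure; MIG by ELISA; bidirectional fit vs DMSO baseline.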

Assay [11] addresses human Vitamin D Receptor (VDR), VDR (gene 7421) (UniProt P11473). As to the kind of experiment: ATG_VDR_TRANS: Attagene TRANS-FACTORIAL HepG2 Assay for human Vitamin D Receptor (VDR) (AID 2283022; active = hit-call score of the fitted dose curve at least 0.9, where 1 is the maximum). In a few lines: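 Steps: transfect HepG2 with GAL4-UAS-driven reporter constructs; dose compounds 24 h; isolate RNA, reverse-transcribe, PCR-amplify with 6-FAM-labelled primer extension and HpaI digestion; quantify fragments by capillary electrophoresis relative to DMSO.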

The nature of assay [12]: BSK_3C_SRB: Viability Assessment in the BioMAP Diversity Plus: 3C Assay (AID 2283023).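 Note: fitted both ways against DMSO so a hit may be signal rise or drop.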 The following applies: primary human endothelial cells (HUVEC). The procedure, abridged:
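Absorbance at 560 nm of sulforhodamine B-stained (0.1%) total protein served as a cytotoxicity readout in human umbilical vein endothelial cells, 24 h after chemical treatment. Signal was fitted bidirectionally relative to DMSO.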

Read-out in assay [13]: Matrix Metallopeptidase 1 (MMP1), MMP1 (gene 4312)
Nature of the assay: BSK_BE3C_MMP1: BioMAP Diversity Plus: BE3C Assay for Matrix Metallopeptidase 1 (MMP1) Biomarker Activity (AID 2283024). The following applies: primary human bronchial epithelial cells; actives raise or lower the signal. The procedure, abridged: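 ELISA read-out of MMP1 in human lung bronchial epithelial primary cultures, 24 h post-dose; bidirectional curve fit vs DMSO baseline, gain or loss of signal scored.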

Assay [14] can be described thus: BSK_3C_Vis: BioMAP Diversity Plus: 3C Assay for Morphology Visualization (AID 2283025).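 For AC50: light microscopy image of cell morphology used as background control.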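 Note: fitted both ways so gain or loss versus DMSO counts.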 The following applies: primary human endothelial cells (HUVEC). In a few lines:
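HUVEC, 3C system; light microscopy of morphology at 24 h post-dose. Bidirectional fit vs DMSO baseline. Secondary readout, background-control function.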

Assay [15] is described as follows: BSK_4H_SRB: Viability Assessment in the BioMAP Diversity Plus: 4H Assay (AID 2283027).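 For AC50: curves fitted both ways versus DMSO so AC50 may be loss or gain.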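 Note: cells exposed to compound for 24 h before staining.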 The following applies: primary human endothelial cells (HUVEC). In a few lines: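 HUVEC, 24 h post-dose; 10% TCA fix, 0.1% SRB stain, A560 nm. Total protein = overt cytotoxicity, parallel to biomarker read. Bidirectional fit vs DMSO baseline.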
Assay [16] in a line: BSK_BE3C_SRB: Viability Assessment in the BioMAP Diversity Plus: BE3C Assay (AID 2283028). The following applies: primary human bronchial epithelial cells. The procedure, abridged: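 Cells (human bronchial epithelial, primary) are treated with chemicals, and after 24 h the parallel cultures are fixed in 10% TCA. These are then stained with 0.1% SRB and read at 560 nm. Gain or loss of signal is fitted relative to DMSO.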

Read-out in assay [17]: Thrombomodulin, THBD (gene 7056)
Nature of the assay: BSK_3C_Thrombomodulin: BioMAP Diversity Plus: 3C Assay for Thrombomodulin Biomarker Activity (AID 2283029). The following applies: primary human endothelial cells (HUVEC); actives raise or lower the signal. The procedure, abridged: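 HUVEC, 3C conditions; compound 24 h; thrombomodulin by ELISA; bidirectional curve fit vs DMSO baseline; parallel SRB total-protein staining for cytotoxicity.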

Read-out in assay [18]: Urokinase-type plasminogen activator receptor (uPAR), PLAUR (gene 5329)
As to the kind of experiment: BSK_4H_uPAR: BioMAP Diversity Plus: 4H Assay for Urokinase-type plasminogen activator receptor (uPAR) Biomarker Activity (AID 2283030). The following applies: primary human endothelial cells (HUVEC); actives raise or lower the signal. In a few lines: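 Cell-surface uPAR ELISA signal, measured 24 h after dosing human umbilical vein endothelial cells, was analyzed with bidirectional fitting relative to DMSO. Parallel SRB staining of total protein tracked overt cytotoxicity.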

Read-out in assay [19]: Vascular endothelial growth factor receptor 2 (Homo sapiens) (UniProt P35968)
Nature of the assay: BSK_4H_VEGFRII: BioMAP Diversity Plus: 4H Assay for Vascular endothelial growth factor receptor 2 (VEGFR2) Biomarker Activity (AID 2283031).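 For AC50: cell-surface VEGFR2 protein level quantified by ELISA.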 The following applies: primary human endothelial cells (HUVEC); actives raise or lower the signal. In a few lines:
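ELISA read-out of VEGFRII in primary human umbilical vein endothelium, taken 24 h after chemical treatment. Responses are expressed relative to DMSO, with bidirectional fitting.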

Read-out in assay [20]: Pselectin, SELP (gene 6403)
Nature of the assay: BSK_4H_Pselectin: BioMAP Diversity Plus: 4H Assay for Pselectin Biomarker Activity (AID 2283026). The following applies: primary human endothelial cells (HUVEC); actives raise or lower the signal. The procedure, abridged: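 HUVEC, 24 h chemical exposure; P-selectin read by ELISA. Bidirectional curve fit vs DMSO baseline; gain or loss of signal scored.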

Sequence of Retinoic acid receptor RXR-alpha (Homo sapiens) (P19793 whole entry, looked up, the tested form may be a part): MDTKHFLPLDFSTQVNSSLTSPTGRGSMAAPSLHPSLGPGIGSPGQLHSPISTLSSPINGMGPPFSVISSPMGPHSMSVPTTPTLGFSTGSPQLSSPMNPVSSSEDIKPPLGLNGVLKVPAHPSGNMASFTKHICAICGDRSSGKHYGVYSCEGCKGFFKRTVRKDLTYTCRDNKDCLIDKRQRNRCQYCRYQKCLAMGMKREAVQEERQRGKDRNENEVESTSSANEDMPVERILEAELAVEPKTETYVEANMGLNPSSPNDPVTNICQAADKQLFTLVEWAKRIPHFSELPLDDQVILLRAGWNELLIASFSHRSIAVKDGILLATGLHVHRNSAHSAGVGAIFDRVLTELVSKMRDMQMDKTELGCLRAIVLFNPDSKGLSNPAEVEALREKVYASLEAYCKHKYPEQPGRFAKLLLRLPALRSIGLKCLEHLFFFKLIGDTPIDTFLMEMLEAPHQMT
Sequence of human Vitamin D Receptor (VDR), VDR (gene 7421) (P11473 whole entry, looked up, the tested form may be a part): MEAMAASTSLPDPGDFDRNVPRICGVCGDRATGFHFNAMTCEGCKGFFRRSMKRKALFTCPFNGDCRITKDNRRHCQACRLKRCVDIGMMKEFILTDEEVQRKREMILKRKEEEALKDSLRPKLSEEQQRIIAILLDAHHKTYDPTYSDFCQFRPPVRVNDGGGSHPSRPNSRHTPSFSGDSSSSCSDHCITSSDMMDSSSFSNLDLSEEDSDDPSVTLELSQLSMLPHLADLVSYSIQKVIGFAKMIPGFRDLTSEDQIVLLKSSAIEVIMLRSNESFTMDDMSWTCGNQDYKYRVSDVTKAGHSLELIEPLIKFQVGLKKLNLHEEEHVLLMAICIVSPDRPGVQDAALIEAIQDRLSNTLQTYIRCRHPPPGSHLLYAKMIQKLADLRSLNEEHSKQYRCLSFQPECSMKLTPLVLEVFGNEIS
Sequence of E-selectin (Homo sapiens) (P16581 whole entry, looked up): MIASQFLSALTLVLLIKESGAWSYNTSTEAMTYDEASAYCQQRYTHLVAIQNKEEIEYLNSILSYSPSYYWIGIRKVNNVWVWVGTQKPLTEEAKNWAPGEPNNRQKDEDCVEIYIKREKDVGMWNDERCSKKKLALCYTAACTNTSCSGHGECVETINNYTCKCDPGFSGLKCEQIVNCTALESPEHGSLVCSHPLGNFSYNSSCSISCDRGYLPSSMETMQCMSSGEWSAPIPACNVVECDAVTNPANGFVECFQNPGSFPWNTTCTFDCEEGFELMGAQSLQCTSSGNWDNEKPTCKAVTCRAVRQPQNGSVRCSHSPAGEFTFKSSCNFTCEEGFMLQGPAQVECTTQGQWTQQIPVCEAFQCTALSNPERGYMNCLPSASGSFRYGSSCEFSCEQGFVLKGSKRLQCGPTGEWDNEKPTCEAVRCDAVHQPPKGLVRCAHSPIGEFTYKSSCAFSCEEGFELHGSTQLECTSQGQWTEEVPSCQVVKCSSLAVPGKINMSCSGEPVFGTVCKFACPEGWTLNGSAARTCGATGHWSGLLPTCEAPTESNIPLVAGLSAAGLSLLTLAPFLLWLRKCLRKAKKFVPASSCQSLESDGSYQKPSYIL
Sequence of human Retinoid X Receptor beta (RXRb), RXRB (gene 6257) (P28702 whole entry, looked up, the tested form may be a part): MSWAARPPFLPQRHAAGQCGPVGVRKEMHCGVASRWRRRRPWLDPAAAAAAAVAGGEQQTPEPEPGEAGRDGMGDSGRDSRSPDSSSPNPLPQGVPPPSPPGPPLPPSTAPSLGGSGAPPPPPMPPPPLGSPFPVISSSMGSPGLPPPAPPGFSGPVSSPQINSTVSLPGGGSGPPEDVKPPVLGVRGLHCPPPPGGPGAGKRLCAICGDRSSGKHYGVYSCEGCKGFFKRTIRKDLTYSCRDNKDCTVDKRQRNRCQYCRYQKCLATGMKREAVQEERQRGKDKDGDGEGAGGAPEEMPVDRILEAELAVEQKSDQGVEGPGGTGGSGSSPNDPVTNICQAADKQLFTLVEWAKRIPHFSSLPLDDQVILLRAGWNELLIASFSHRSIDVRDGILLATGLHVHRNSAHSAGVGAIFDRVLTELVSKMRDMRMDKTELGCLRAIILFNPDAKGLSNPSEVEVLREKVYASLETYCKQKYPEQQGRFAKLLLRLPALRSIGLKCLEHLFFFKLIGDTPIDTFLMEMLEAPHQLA
Sequence of human Thyroid Receptor alpha (THRa1), THRA (gene 7067) (P10827 whole entry, looked up, the tested form may be a part): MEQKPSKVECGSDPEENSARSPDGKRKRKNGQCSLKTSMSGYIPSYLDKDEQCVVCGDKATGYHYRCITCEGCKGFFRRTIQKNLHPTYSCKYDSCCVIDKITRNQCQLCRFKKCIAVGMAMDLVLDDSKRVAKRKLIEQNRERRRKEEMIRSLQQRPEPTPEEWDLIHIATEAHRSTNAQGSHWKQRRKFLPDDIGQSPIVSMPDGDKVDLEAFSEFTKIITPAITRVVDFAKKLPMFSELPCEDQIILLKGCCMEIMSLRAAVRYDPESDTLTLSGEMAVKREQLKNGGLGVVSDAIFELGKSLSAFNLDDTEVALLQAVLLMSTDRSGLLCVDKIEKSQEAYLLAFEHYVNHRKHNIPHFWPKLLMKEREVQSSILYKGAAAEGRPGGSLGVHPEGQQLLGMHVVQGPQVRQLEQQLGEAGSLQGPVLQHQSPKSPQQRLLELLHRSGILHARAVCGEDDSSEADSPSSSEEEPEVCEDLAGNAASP

In the case of `Cc1ccc([N+](=O)[O-])cc1`, the call in assay [1], in assay [2], in assay [3], in assay [4], in assay [5] and in assay [6] was inactive. Further, the result in assay [7], in [8], in [9], in assay [10], in assay [11] and in [12] was inactive. Moreover, the outcome in assay [13], in assay [14], in assay [15], in assay [16], in assay [17] and in assay [18] was inactive. In assay [19], the result was inactive.

`Nc1ccc(Cl)cc1N`: the molecule was called inactive in [1], in [3], in assay [5], in assay [6], in [7] and in assay [9]. For the same molecule, the result in [10], in [11], in assay [12], in [14], in assay [15] and in [16] was inactive. In addition, the result in assay [18] and in [19] was inactive. Moreover, the AC50 – broadly, the concentration at which the activity in the assay is half-maximal – in [2] was 27.8 µM (active); in [4], 3.48 µM (active); in assay [8] it was 5.99 µM (active); in [13], 1.69 µM (active); in assay [17] it was 0.785 µM (active).

As to `CC(C)(OOC(C)(C)c1ccccc1)c1ccccc1`, the molecule was called inactive in [1], in assay [5], in assay [11], in assay [16], in [17] and in assay [18]. Also, the AC50 in assay [2] is 12.4 µM (active); in assay [4] it was 26.1 µM (active); in [6], 15.8 µM (active); in [7], 26.5 µM (active); in assay [8], 24.6 µM (active); in assay [9], 29.8 µM (active). Further, the AC50 in assay [10] is 29.3 µM (active); in [12] it was 36.5 µM (active); in assay [13], 11.4 µM (active); in [14], 37.5 µM (active); in assay [20], 35.9 µM (active); in assay [15] it was 32.3 µM (active). In addition, the AC50 in assay [19] was 37.3 µM (active).

These data come from PubChem BioAssay (EPA / NIEHS).
